# Test results reported in PubChem BioAssay (Tox21).
# “And” between values parts separate entries of the source, which are not always exact repeats. Equal values may be shown once. Records with an inconclusive call do not appear. A call without a number means that no potency is given here. A structure can be active in one record and inactive in another. The source made the active and inactive calls. The call rests on the fitted dose curve; in most records, active means well fitted cell-killing curve with a large enough effect in the repeat runs; inconclusive means weak or mixed curves, or effect the other way; inactive means no such curve, though single readings can be large or run the other way.
# Experiment: qHTS assay to identify small molecule antagonists of the thyroid receptor (TR) signaling pathway - cell viability counter screen (AID 743064); further: nearly all actives have a fitted effect of over 50% in size
# Details: GH3.TRE-Luc viability, CellTiter-Fluor, 24 h; series mostly up to 70.3 µM
# From the text: National Center for Advancing Translational Sciences [NCATS]
# NIH Chemical Genomics Center [NCGC]
# U.S. Environmental Protection Agency [EPA]
# National Institutes of Environmental Health Sciences [NIEHS]
# National Toxicology Program [NTP]
# U.S. Food and Drug Administration [FDA]
# Thyroid receptor (TR), a nuclear hormone receptor, plays an important role in development, proliferation, differentiation, metabolism, brain function, and cardiovascular system. […] To profile the Tox21 10K compound library in TR signaling, a cell-based GH3-TRE-Luc assay (GH3.TRE-Luc cell line, developed by the laboratory of Dr. Albertinka J. Murk, Wageningen University) was used to measure the inhibition of TR. GH3 (rat pituitary tumor) cells stably expressing a TR activity sensor consisting of two TR response elements and a luciferase reporter gene. The cytotoxicity of the Tox21 compound library against the GH3.TRE-Luc cell line was tested in parallel by measuring the cell viability using CellTiter-Fluor assay (Promega, Madison, WI) in the same wells.
# Tox21 Assay Protocol Summary:
# GH3.TRE-Luc cells were dispensed at 1500 cells/4 uL/well into 1536-well white solid bottom plates using a Multidrop Combi dispenser (Thermo Fisher Scientific Inc., Waltham, MA). After the assay plates were incubated at 37 C for 4 hours, 23 nL of library compound or DMSO controls was transferred to the assay plates by a pintool station (Kalypsys, San Diego, CA), followed by addition of 1 ul of T3 (1 nM, final concentration in the wells) to stimulate TR transactivation. The assay plates were incubated at 37 C for 23.5 h, and then 1 uL of CellTiter-Fluor reagent (Promega, Madision, WI) of measuring cytotoxicity was added to each well using a Bioraptr Flying Reagent Dispenser (FRD) workstation (Beckman Coulter, Indianapolis, IN, USA). The plates were incubated at 37C and 5% CO2 for additional 30 min, and fluorescence intensity was measured by a ViewLux plate reader (PerkinElmer, Shelton, CT).
# Potency means the concentration at half of the fitted maximal effect.
row,SMILES,Potency
1,CC/C(=N\OC/C=C/Cl)C1=C(O)CC(C2CCOCC2)CC1=O (stereo not given),inactive
2,CCC(Br)(CC)C(=O)NC(N)=O,inactive
3,CC(=O)[C@H]1CC[C@H]2[C@@H]3CC[C@H]4C[C@](C)(O)CC[C@]4(C)[C@H]3CC[C@]12C,inactive
4,COC(=O)C(Cl)C(=O)OC,inactive
5,C/C(=C\c1ccccc1)[N+](=O)[O-],13.7 µM (active)
6,NC(=O)CI,inactive
7,CCOP(=S)(OCC)Oc1cc(Cl)c(Br)cc1Cl,inactive
8,C[C@@H]1CC[C@H]2[C@@H](C)C(=O)O[C@@H]3O[C@@]4(C)CC[C@@H]1[C@]32OO4,5.96 µM (active)
9,O=C1c2ccccc2C(=O)C1C(=O)C(c1ccccc1)c1ccccc1,inactive
10,CC1(C)[C@H](C=C(Cl)Cl)[C@@H]1C(=O)O[C@@H](C#N)c1cccc(Oc2ccccc2)c1,inactive
11,Cc1ccccc1CCl,inactive
12,CCC(C)(NC(=O)c1cc(Cl)c(C)c(Cl)c1)C(=O)CCl (stereo not given),15.4 µM (active)
13,O=C(CCl)c1ccc(Cl)cc1Cl,1.33 µM (active) and 4.33 µM (active) and inactive
14,COC(=O)C(C)N(C(=O)Cc1ccccc1)c1c(C)cccc1C (stereo not given),inactive
15,CCC(Cl)CCl (stereo not given),inactive
16,O=C(O)c1ccccc1C(=O)Nc1cccc2ccccc12,inactive
17,CN1C[C@H](CNC(=O)OCc2ccccc2)C[C@@H]2c3cccc4c3c(cn4C)C[C@H]21,9.44 µM (active)
18,[O-][Cl+]O,inactive
19,ClCc1ccccc1,inactive
20,CC(Cl)Cl,inactive

row,SMILES,Potency
1,COc1cc(Cl)c(OC)cc1Cl,inactive
2,CO/N=C(/C(=O)OC)c1ccccc1COc1ccccc1C,inactive
3,O=S(=O)(Cl)c1ccccc1,inactive
4,O=[N+]([O-])c1cc(C(F)(F)F)cc([N+](=O)[O-])c1Cl,61.4 µM (active)
5,COP(=S)(OC)Oc1ccc([N+](=O)[O-])cc1Cl,inactive
6,C=CCC1([C@H](C)CCC)C(=O)NC(=O)NC1=O,inactive
7,C=CCOC(C)=O,inactive
8,O=C(C(Cl)(Cl)Cl)C(Cl)(Cl)Cl,inactive
9,C=CC[C@]1(O)CC[C@H]2[C@@H]3CCC4=CC(=O)CCC4=C3C=C[C@@]21C,inactive
10,O=C(O)C1(c2ccc3c(c2)OC[C@H](Cc2ccc(-c4ccccc4)cc2)[C@H]3O)CCCC1,61.1 µM (active)
11,C=CC(=O)OC(C)(C)C,inactive
12,O=C(O)C(F)(F)C(F)(F)C(F)(F)C(F)(F)C(F)(F)C(F)(F)C(F)(F)C(F)(F)C(F)(F)C(F)(F)F,inactive
13,O=C1NCN(c2ccccc2)C12CCN(CCCOc1ccc(F)cc1)CC2,13.3 µM (active)
14,c1cc2ccc3cccc4ccc(c1)c2c34,inactive
15,CNC(C)Cc1ccccc1OC (stereo not given),inactive
16,COC(N)=O,inactive
17,Cc1ccc(N)cc1C,inactive
18,O=S1(=O)OC(c2cc(Br)c(O)c(Br)c2)(c2cc(Br)c(O)c(Br)c2)c2ccccc21,49.9 µM (active)
19,COCC(C)N(C(=O)CCl)c1c(C)csc1C (stereo not given),inactive
20,CC(Cl)C(C)Cl (stereo not given),inactive
